Calls of active or inactive are those of the source. Unless noted, how the calls were made is not given here.
Experiments:
[1] = HepG2 liver cancer cell viability effects, profiling panel, resazurin fluorescence, 24 h, PK04 Diversity Set (AID 1172); settings: higher = more signal
[2] = basal S. cerevisiae growth modulation, no modifier, primary screen, OD600, strain BY4716, 24 h, basal condition (AID 1173); settings: OD600, 24 h, higher = more signal, called active from +8 up or from −8 down
[3] = MM1S myeloma cell viability, profiling panel, resazurin fluorescence, basal, 24 h, PK04 Diversity Set (AID 1174); settings: higher = more signal, called active from +8 up or from −8 down;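 further: MM1S multiple myeloma cell line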
[4] = molecular target: Dihydroorotate dehydrogenase (quinone), mitochondrial (Plasmodium falciparum (isolate 3D7)) (UniProt Q08210); experiment: PfDHODH enzyme inhibitors, primary screen, biochemical, C-terminal His tag, absorbance 600 nm (AID 1175); settings: DCIP absorbance 600 nm, higher = more signal, called active from +8 up or from −8 down;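 further: recombinant parasite enzyme with a five histidine tag at its C terminus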
[5] = P. aeruginosa biofilm formation inhibitors, primary screen, strain PAO1, LB-PBS medium, absorbance 600 nm (AID 1176); settings: P. aeruginosa PAO1 growth/biofilm, A600, 12 h; higher = more signal
[6] = S. cerevisiae RM11-1a growth modifiers, primary screen, strain RM11-1a, OD600, basal, 24 h (AID 1177); settings: OD600, 24 h, higher = more signal, called active from +8 up or from −8 down;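 further: cultures grown under basal conditions with no added stressor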
[7] = E. coli acrAB mutant growth effects, primary screen, E. coli filamentation inducers, strain DRC39, OD650, 24 h (AID 1178); settings: higher = more signal, called active from +8 up or from −8 down;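 further: growth measured as culture turbidity by optical density at 650 nm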
[8] = E. coli acrAB mutant growth effects, primary screen, E. coli filamentation inducers, strain DRC39, OD650, 48 h (AID 1179);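 further: screen aims at cell division blockers that make cells filament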; settings: E. coli DRC39 delta-acrAB growth, higher = more signal, called active from +8 up or from −8 down
[9] = RPMI8226 myeloma cell viability, profiling panel, resazurin fluorescence, basal, 24 h, PK04 Diversity Set (AID 1180); settings: higher = more signal;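 further: RPMI8826 multiple myeloma cell line at 5000 cells per well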
[10] = molecular target: E3 ubiquitin-protein ligase XIAP (Homo sapiens) (UniProt P98170); experiment: XIAP binders, primary screen, biophysical, small-molecule microarray, fluorescence 635 nm (AID 1181); settings: small-molecule microarray binding, higher = more signal;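 further: score merges 667 nm emission and signal to noise over triplicate slides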
[11] = tested on: XIP peptide (Xip251-270) binding; experiment: small-molecule binders of XIP peptide, primary screen, biochemical, small-molecule microarray, fluorescence 635/667 nm, 0.1 µg/mL protein (AID 1182); settings: fluorescent protein binding, 635 nm, higher = more signal, called active from +8 up or from −8 down
[12] = tested on: XIP peptide (Xip251-270); experiment: small-molecule binders of XIP peptide, primary screen, biochemical, small-molecule microarray, fluorescence 635/667 nm, 0.5 µg/mL protein (AID 1183); settings: small-molecule microarray binding, fluorescence 635 nm; higher = more signal
[13] = Plasmodium falciparum growth inhibition, primary screen, strain 3D7, DAPI fluorescence, 100 nL (AID 1184);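 further: parasites grown inside human red blood cells in medium with human serum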; settings: P. falciparum 3D7 growth, 3 d, higher = more signal
[14] = molecular target: Homeobox protein Hox-A13 (Mus musculus) (UniProt Q62424); experiment: inhibitors of HoxA13-DNA binding, primary screen, biochemical, fluorescence polarization, labeled oligonucleotide (AID 1185); settings: 15 min, higher = more signal, called active from +8 up or from −8 down
[15] = inhibitors of hydroxyurea-induced Chk1 phosphorylation, primary screen, imaging, HeLa, phospho-Chk1 antibody, percent positive cells (AID 1186); settings: hydroxyurea-induced phospho-Chk1 immunofluorescence imaging, higher = more signal
[16] = inhibitors of hydroxyurea-induced Chk1 phosphorylation, primary screen, imaging, HeLa, phospho-Chk1 nuclear intensity (AID 1187); settings: hydroxyurea-induced phospho-Chk1 immunofluorescence imaging, higher = more signal

Chain of Homeobox protein Hox-A13 (Mus musculus) (Q62424 whole entry, looked up): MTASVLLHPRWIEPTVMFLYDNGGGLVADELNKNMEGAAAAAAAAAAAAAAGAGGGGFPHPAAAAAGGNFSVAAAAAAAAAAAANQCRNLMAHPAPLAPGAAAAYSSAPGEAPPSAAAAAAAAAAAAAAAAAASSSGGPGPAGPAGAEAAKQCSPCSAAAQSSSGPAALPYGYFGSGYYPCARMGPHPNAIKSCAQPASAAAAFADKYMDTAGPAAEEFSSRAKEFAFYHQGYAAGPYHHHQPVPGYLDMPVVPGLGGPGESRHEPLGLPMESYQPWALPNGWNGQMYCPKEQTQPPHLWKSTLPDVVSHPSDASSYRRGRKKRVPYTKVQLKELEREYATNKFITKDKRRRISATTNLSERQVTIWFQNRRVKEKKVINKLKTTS
Chain of E3 ubiquitin-protein ligase XIAP (Homo sapiens) (P98170 whole entry, looked up): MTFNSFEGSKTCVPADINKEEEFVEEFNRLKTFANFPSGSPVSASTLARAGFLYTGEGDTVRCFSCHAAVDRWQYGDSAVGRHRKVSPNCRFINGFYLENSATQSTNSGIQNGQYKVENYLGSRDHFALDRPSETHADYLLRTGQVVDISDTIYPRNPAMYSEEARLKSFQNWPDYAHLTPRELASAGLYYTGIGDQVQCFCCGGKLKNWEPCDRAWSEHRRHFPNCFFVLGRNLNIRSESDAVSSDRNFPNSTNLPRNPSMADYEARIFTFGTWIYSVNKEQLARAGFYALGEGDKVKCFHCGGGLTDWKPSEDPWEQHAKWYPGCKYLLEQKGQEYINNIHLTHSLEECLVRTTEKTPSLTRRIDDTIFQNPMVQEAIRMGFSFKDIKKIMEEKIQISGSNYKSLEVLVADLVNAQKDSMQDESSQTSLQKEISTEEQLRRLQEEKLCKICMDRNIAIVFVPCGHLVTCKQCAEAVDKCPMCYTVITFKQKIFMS
Chain of Dihydroorotate dehydrogenase (quinone), mitochondrial (Plasmodium falciparum (isolate 3D7)) (Q08210 whole entry, looked up): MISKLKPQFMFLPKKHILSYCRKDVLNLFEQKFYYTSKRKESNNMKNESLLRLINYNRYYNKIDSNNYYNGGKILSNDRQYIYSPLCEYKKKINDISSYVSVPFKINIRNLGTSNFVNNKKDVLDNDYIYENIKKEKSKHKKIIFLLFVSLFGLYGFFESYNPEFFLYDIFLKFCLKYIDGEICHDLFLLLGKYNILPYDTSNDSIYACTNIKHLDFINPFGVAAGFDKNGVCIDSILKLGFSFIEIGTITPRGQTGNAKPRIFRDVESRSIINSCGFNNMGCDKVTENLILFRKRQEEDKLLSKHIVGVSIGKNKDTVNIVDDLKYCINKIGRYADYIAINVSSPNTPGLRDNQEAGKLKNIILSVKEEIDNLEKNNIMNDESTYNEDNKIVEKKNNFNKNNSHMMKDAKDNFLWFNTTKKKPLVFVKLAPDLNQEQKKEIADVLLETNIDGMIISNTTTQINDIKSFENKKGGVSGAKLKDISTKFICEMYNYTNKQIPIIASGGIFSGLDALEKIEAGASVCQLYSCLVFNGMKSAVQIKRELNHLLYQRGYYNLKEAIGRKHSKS

Row | Structure (SMILES) | z-score [1] | z-score [2] | z-score [3] | composite z-score [4] | z-score [5] | z-score [6] | z-score [7] | z-score [8] | z-score [9] | composite z-score [10] | composite z-score [11] | composite z-score [12] | z-score [13] | z-score [14] | z-score [15] | z-score [16]
1 | O=C1O[C@H](c2ccccc2)[C@H](c2ccccc2)N2[C@H]1[C@@H](C(=O)NC[C@H](O)c1ccccc1)[C@]1(C(=O)Nc3ccccc31)[C@H]2c1ccc(OCCO)cc1 | 0.293 | 1.3 (inactive) | -2.05 (inactive) | 0.0379 (inactive) | 4.04 (inactive) | 3.05 (inactive) | 0.0797 (inactive) | 0.0403 (inactive) | -3.16 | -0.0272 | 0.674 (inactive) | 0.809 | 0.249 | -5.01 (inactive) | -0.0282 (inactive) | 0.177 (inactive)
2 | C=CCOC(=O)[C@H]1[C@@H]2C(=O)O[C@@H](c3ccccc3)[C@@H](c3ccccc3)N2[C@@H](c2ccc(OCCOC(=O)[C@@H]3C[C@@H]4C(=O)N[C@@H](CCCCN(C)C)C(=O)N4[C@@H]3c3ccc(O)cc3)cc2)[C@]12C(=O)Nc1ccc(I)cc12 | -0.513 | -1.17 (inactive) | -1.06 (inactive) | -1.71 (inactive) | 1.26 (inactive) | 1.65 (inactive) | -0.619 (inactive) | 0.767 (inactive) | -1.18 | -0.0749 | 1.74 (inactive) | 0.805 | -0.174 | 6.34 (inactive) | 0.936 (inactive) | 0.679 (inactive)
3 | C=C(/C(=C/C[C@@H](OC(C)=O)c1ccc(OCCO)cc1)c1cnc2ccccc2c1)C(C)C | 1.22 | -2.05 (inactive) | -0.318 (inactive) | -7.29 (inactive) | -0.165 (inactive) | -1.87 (inactive) | 1.58 (inactive) | 0.79 (inactive) | 1.05 | 0.287 | 0.174 (inactive) | 0.178 | -3 | -4.09 (inactive) | -1.03 (inactive) | -0.163 (inactive)
4 | C=CCN1C(=O)[C@]2(O[C@H](CCO)[C@@H]([Si](C)(C)c3ccc(OC)cc3)[C@@H]2C)c2cc(N3CCCCC3=O)ccc21 | -3.6 | 1.22 (inactive) | -5.89 (inactive) | -1.45 (inactive) | -0.577 (inactive) | 2.97 (inactive) | 0.575 (inactive) | -0.648 (inactive) | -6.02 | -0.258 | 0.238 (inactive) | 0.732 | -2.66 | -6.28 (inactive) | -0.147 (inactive) | -0.56 (inactive)
5 | COc1ccc(CCNC(=O)[C@@H]2c3ccccc3C(=O)N(C3Cc4ccccc4C3)[C@H]2c2ccc(CO)cc2)cc1 | 0.763 | 0.594 (inactive) | -0.642 (inactive) | 0.441 (inactive) | 0.292 (inactive) | 0.205 (inactive) | -0.195 (inactive) | 0.121 (inactive) | -0.303 | 0.126 | 1.14 (inactive) | 0.219 | -0.268 | -3.47 (inactive) | -0.222 (inactive) | -0.28 (inactive)
6 | O=C1c2ccccc2[C@@]2(Cc3ccccc3N(CC(F)(F)F)C2=O)[C@H](c2ccc(CO)cc2)N1Cc1ccccc1Cl | 0.0685 | 0.386 (inactive) | 0.192 (inactive) | -22.2 (active) | 0.848 (inactive) | -0.399 (inactive) | 0.424 (inactive) | -0.411 (inactive) | 0.638 | 0.176 | 0.0764 (inactive) | 0.182 | -0.699 | 0.0876 (inactive) | -0.19 (inactive) | -0.245 (inactive)
7 | CC(=O)NCCCC[C@@H]1NC(=O)[C@@H]2C[C@H](C(=O)NCCCCCCNC(=O)CS)[C@H](c3cccc(OCCO)c3)N2C1=O | -0.396 | 0.174 (inactive) | -0.449 (inactive) | -0.424 (inactive) | 0.752 (inactive) | -0.407 (inactive) | 0.293 (inactive) | 0.367 (inactive) | -1.05 | -0.0791 | 0.732 (inactive) | 0.669 | -0.523 | -4.5 (inactive) | -0.223 (inactive) | -0.0198 (inactive)
8 | Cc1ccc(S[C@]2(C(=O)NCCN3CCOCC3)CC(=O)N(Cc3ccccc3Cl)[C@@H]2c2ccc(CO)cc2)cc1 | 0.286 | -0.709 (inactive) | 1.04 (inactive) | -0.245 (inactive) | 0.621 (inactive) | 0.381 (inactive) | 0.381 (inactive) | 0.237 (inactive) | 0.958 | 0.0428 | -0.255 (inactive) | 0.686 | -1.47 | -4.04 (inactive) | -0.114 (inactive) | -0.121 (inactive)
9 | COCCOC(=O)N1C(=O)[C@@]2(c3ccccc31)[C@H](c1ccc(O)cc1)N1[C@H](c3ccccc3)[C@H](c3ccccc3)OC(=O)[C@H]1[C@@H]2C(=O)NC[C@H](O)c1ccccc1 | -0.796 | 0.861 (inactive) | -0.397 (inactive) | 0.873 (inactive) | 0.173 (inactive) | 0.957 (inactive) | -1.12 (inactive) | -1.29 (inactive) | -0.199 | 0.201 | 2.15 (inactive) | 0.837 | -0.682 | -5.58 (inactive) | -0.229 (inactive) | -0.211 (inactive)
10 | CN1C(=O)C2C=CC(C(O)c3cc(C(F)(F)F)cc(C(F)(F)F)c3)N(N3CCCCC3)C2C1=O (stereo not drawn) | -0.55 | 1.36 (inactive) | -0.136 (inactive) | 0.929 (inactive) | 0.049 (inactive) | 2.29 (inactive) | -0.289 (inactive) | -0.795 (inactive) | 0.493 | -0.295 | 0.11 (inactive) | 0.289 | -0.0782 | -4.54 (inactive) | -1.22 (inactive) | -1.63 (inactive)
11 | COC(=O)[C@@]1(Cc2ccc(OC)cc2)[C@H]2c3cc(C(=O)N(C)C)n(Cc4cccc5ccccc45)c3C[C@H]2CN1C(=O)c1ccccc1 | -1.75 | 0.897 (inactive) | -2.01 (inactive) | -3.49 (inactive) | 2.31 (inactive) | 0.872 (inactive) | -0.353 (inactive) | -0.999 (inactive) | -2.66 | 0.101 | 0.237 (inactive) | 0.822 | -1.61 | -4.2 (inactive) | 0.0329 (inactive) | -0.19 (inactive)
12 | C=C(CCCC)C(=O)CC[C@H](OC(C)=O)c1cccc(OCCO)c1 | 0.0379 | -1.43 (inactive) | -0.602 (inactive) | -1.08 (inactive) | -0.387 (inactive) | -0.561 (inactive) | -0.878 (inactive) | -0.873 (inactive) | -0.482 | -0.0746 | 0.162 (inactive) | -0.0976 | -1.98 | -5.04 (inactive) | -0.0717 (inactive) | -0.148 (inactive)
13 | CCN(CC)c1ccc(N2CC=CC34O[C@@H]5/C=C\CCC(C)OC(=O)C5[C@H]3C(=O)N(C(CO)C(C)C)[C@@H]4C2=O)cc1 (stereo partly drawn) | -0.364 | 0.0948 (inactive) | 0.509 (inactive) | -2.68 (inactive) | -0.525 (inactive) | -0.185 (inactive) | 0.496 (inactive) | 0.767 (inactive) | 0.259 | 0.0049 | 0.0003 (inactive) | -0.431 | -0.214 | -6.03 (inactive) | 0.0858 (inactive) | 0.0174 (inactive)
14 | C=CCOC(=O)[C@H]1[C@@H]2C(=O)O[C@@H](c3ccccc3)[C@@H](c3ccccc3)N2[C@@H](c2ccc(OCCOC(=O)[C@H]3C[C@H]4C(=O)N5CCC[C@H]5C(=O)N4[C@H]3c3ccc(O)cc3)cc2)[C@]12C(=O)Nc1ccccc12 | 0.697 | 1.66 (inactive) | 0.744 (inactive) | -0.391 (inactive) | 3.67 (inactive) | 1.84 (inactive) | -0.0749 (inactive) | -0.13 (inactive) | 0.435 | 0.201 | 0.0734 (inactive) | 0.803 | -1.62 | 1.42 (inactive) | -0.398 (inactive) | 0.207 (inactive)
15 | O=C(C1N=C(c2ccc(OCCCO)cc2)N(c2ccccc2)O1)N1CCOCC1 (stereo not drawn) | 0.55 | -1.3 (inactive) | 0.466 (inactive) | -1.09 (inactive) | -0.91 (inactive) | -1 (inactive) | 1.42 (inactive) | 1.92 (inactive) | 2.12 | -0.163 | 0.254 (inactive) | 0.206 | -0.277 | -2.88 (inactive) | -0.554 (inactive) | -0.262 (inactive)
16 | CCCC=C(CCC)[C@@H](NS(=O)(=O)c1cccs1)c1ccc(C(=O)OC)cc1 | -0.395 | 0.91 (inactive) | 1.18 (inactive) | 0.335 (inactive) | 0.535 (inactive) | 1.59 (inactive) | 0.588 (inactive) | -0.424 (inactive) | -5.85 | 0.0248 | 0.219 (inactive) | 0.507 | -0.677 | -3.19 (inactive) | -0.284 (inactive) | 0.0089 (inactive)
17 | CN1C(=O)C2C=CC(C(O)c3ccc(-c4ccccc4)s3)N(N(c3ccccc3)c3ccccc3)C2C1=O (stereo not drawn) | -0.748 | -0.215 (inactive) | -0.609 (inactive) | -0.585 (inactive) | 1.23 (inactive) | 0.512 (inactive) | -0.554 (inactive) | -0.24 (inactive) | -0.109 | 0.174 | 0.254 (inactive) | 0.322 | 0.33 | 0.329 (inactive) | 0.288 (inactive) | -0.108 (inactive)
18 | C=CCN1C(=O)[C@@]2(O[C@@H](CCO)[C@H]([Si](C)(C)c3ccc(OC)cc3)[C@H]2C)c2cc(NC(=O)c3ccc(OC)cc3)ccc21 | -2.49 | -1.77 (inactive) | -3.52 (inactive) | -1.21 (inactive) | 1.53 (inactive) | 1.69 (inactive) | 1.22 (inactive) | 0.586 (inactive) | -4.92 | -0.154 | 0.574 (inactive) | 0.208 | -2.77 | -4.58 (inactive) | -0.176 (inactive) | 0.416 (inactive)
